# Data: PubChem BioAssay AID485344 (National Center for Advancing Translational Sciences (NCATS), 2010)
# Several values for one entry are separate records, joined by “and”; a condition that tells them apart may be missing. Equal values may be shown once. Screen size: about 340,000 compounds; about 6,900 (2%) were called active. Rule as the data show it: active = inhibition above about 30%; inactive = below that, where a call was filed. The list comes from a sample in which actives are over-represented; it also holds similar structures and randomly drawn compounds. Where a structure was tested more than once in an assay, its records may differ in their call.
# Molecular target: D(2) dopamine receptor (Homo sapiens) (UniProt P14416)
# Sequence (P14416 whole entry, looked up): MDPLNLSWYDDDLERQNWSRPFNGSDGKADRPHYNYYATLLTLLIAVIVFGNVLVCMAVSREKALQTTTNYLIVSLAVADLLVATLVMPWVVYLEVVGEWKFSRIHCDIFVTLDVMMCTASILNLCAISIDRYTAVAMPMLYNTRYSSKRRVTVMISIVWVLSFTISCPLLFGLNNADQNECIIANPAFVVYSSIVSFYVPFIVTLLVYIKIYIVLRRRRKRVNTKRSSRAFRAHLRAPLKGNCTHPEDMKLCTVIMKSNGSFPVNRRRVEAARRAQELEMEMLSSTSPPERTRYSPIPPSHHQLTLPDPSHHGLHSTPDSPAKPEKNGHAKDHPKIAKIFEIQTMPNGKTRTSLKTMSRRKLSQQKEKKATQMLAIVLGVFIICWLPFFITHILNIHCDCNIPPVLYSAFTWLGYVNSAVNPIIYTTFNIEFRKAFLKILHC
# Assay: HTS Assay for Allosteric Antagonists of the Human D2 Dopamine Receptor: Primary Screen for Antagonists; also: 0% is about no effect
# Settings: HEK293 TREx D2 cells, calcium flux, dopamine EC80; at 10 µM; stronger effect = higher value
# Outline: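 Antagonism is scored as inhibition of an EC80 dopamine-evoked calcium signal in a force-coupled, tetracycline-inducible HEK293 T-REx D2 line, with compound present 180 s before agonist.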
row,SMILES,inhibition
1,CCOC(=O)C1(CCOC)CCN(Cc2ccc(C(=O)OC)cc2)CC1,5.1% (inactive)
2,CCCS(=O)(=O)N1CCCC(C(=O)N2CCN(c3ccccc3)CC2)C1 (stereo unspecified),6.48% (inactive)
3,O=C(CSc1ncnc2sccc12)N1CCN(C(=O)c2cccs2)CC1,30% (inactive)
4,Cc1ccc(CC(=O)Nc2ccc(S(=O)(=O)N3CCOCC3)cc2)cc1C,19% (inactive)
5,CCOC(=O)Cn1c(CN(Cc2ccccc2)Cc2ccccc2)nc2c1c(=O)[nH]c(=O)n2C,-7.46% (inactive)
6,CC(C)C[C@H](NC(=O)C1CCC(CNC(=O)[C@@H]2CCCN2C(=O)OC(C)(C)C)CC1)C(=O)O (stereo partly specified),-15.8% (inactive)
7,CCOC(=O)N1CCN(C(=O)c2ccccc2N(Cc2ccccc2)S(=O)(=O)c2ccc(OC)cc2)CC1,-13.3% (inactive)
8,Clc1ccccc1CSc1nnc(-c2ccco2)c(-c2ccco2)n1,34.6% (active)
9,COc1cc(C(CCN2CCN(c3ccccc3)CC2)c2c(OC)cc(OC)c3ccc(=O)oc23)cc(OC)c1OC (stereo unspecified),23% (inactive)
10,COCCn1c(C)cc(C(=O)CSc2nnc(C3CC3)n2C2CC2)c1C,-24.6% (inactive)
11,CC(=O)Nc1ccc(SC[C@H](Cc2ccccc2)N2CC[C@@H](C)CCC2=O)cc1,6.05% (inactive)
12,COc1cccc(NC(=O)CN(C)C(=O)/C=C/c2cn(-c3ccccc3)nc2-c2cccs2)c1,12.4% (inactive)
13,O=S(=O)(c1ccc(Br)cc1)c1nc(-c2ccccc2)oc1N1CCOCC1,15.8% (inactive)
14,Cc1cc(OCCN2CCCC2)cc(C(C)C)c1,46.1% (active)
15,Cc1cc(C(=O)N/N=C\C(Br)=C\c2ccccc2)c(C)o1,1.9% (inactive)
16,O=C(CN1CCCSc2ccccc21)N1CCN(S(=O)(=O)c2ccccc2)CC1,3.3% (inactive)
17,CCN(CC(=O)NCc1ccc(Cl)cc1)C(=O)CSc1ccccc1,-4.45% (inactive)
18,CCN(CCCCOC(=O)c1ccc(OC)c(OC)c1)C(C)Cc1ccc(OC)cc1 (stereo unspecified),43.6% (active)
19,CC(NC(=O)c1cc(-c2ccccc2)on1)c1ccccc1 (stereo unspecified),11.6% (inactive)
20,CCc1ccc(NC(=O)Cn2ncn3c(cc4ccccc43)c2=O)cc1,12.2% (inactive)
21,Cc1ccc(C(C)(C)C)c(OCCCCN2CCCC2)c1,31% (active)
22,O=C(Nn1cnc2ccccc2c1=O)c1ccccc1,31.2% (active)
23,CCOc1ccc2oc(C(=O)N(CC)CC(=O)Nc3ccc(NC(C)=O)cc3)c(C)c2c1,-21.5% (inactive)

row,SMILES,inhibition
1,CCOC(=O)Nc1ccc(NC(=O)OCC)cc1,38.8% (active)
2,Cc1ccc(NC(=S)NC(=O)/C=C/c2ccc(Cl)cc2)cc1,-2.32% (inactive)
3,O=C(COC(=O)C1CCCCC1)Nc1ccc([N+](=O)[O-])cc1,35.3% (active)
4,O=C(OCC(=O)N1CCCC1)c1ccc(Cl)nc1,-5.57% (inactive)
5,CN(Cc1ccccc1F)C(=O)C(Cc1ccccc1)NC(=O)c1ccccc1 (stereo unspecified),-5.32% (inactive)
6,Cc1ccccc1OCCC(=O)OCC(=O)NCCc1ccc(S(N)(=O)=O)cc1,-20% (inactive)
7,COc1cccc(OC)c1OCCN1CCN(C(=O)c2ccco2)CC1,63.6% (active)
8,O=C(COC(=O)c1cccc(Cl)c1)NC1CCCCCCC1,4.87% (inactive)
9,COc1ccccc1N1CCN(CCCCOc2ccc(F)cc2)CC1,1.05% (inactive)
10,COc1ccc(CC2c3cc(OC)c(OC)cc3CC[N+]2(C)CCC(=O)OCCCCCOC(=O)CC[N+]2(C)CCc3cc(OC)c(OC)cc3C2Cc2ccc(OC)c(OC)c2)cc1OC (stereo unspecified),2.9% (inactive)
11,O=C(NC1CCCC1)c1cc(-c2ccccc2)on1,37.6% (active)
12,Nn1c(SCC(=O)NC2CCCC2)nnc1-c1ccccc1F,-13.5% (inactive)
13,CSc1ncccc1C(=O)Nc1ccc2c(c1)OCO2,-3.04% (inactive)
14,CC(=O)c1cccc(CN2CCC(CO)(Cc3ccccc3)CC2)c1,3.1% (inactive)
15,Cc1n[nH]c(=O)c2c(NC(=O)CSc3cc(Cl)ccc3Cl)oc(C)c12,10% (inactive)
16,O=C(CN1CCN(c2ccc(F)cc2)CC1)Nc1ccccc1,-19.8% (inactive)
17,CC(=O)c1c(C)[nH]c(C(=O)OCC(=O)Nc2c(C)cccc2C)c1C,-33.4% (inactive)
18,CCN(C(=O)CN1C(=O)/C(=C/c2ccc(F)cc2)SC1=S)C1CCS(=O)(=O)C1 (stereo unspecified),-6.17% (inactive)
19,COc1ccc(N(CCC(=O)NCCc2ccccc2)S(=O)(=O)c2ccc(C)cc2C)cc1,-18.2% (inactive)
20,C#CCOCCOCCOCCNc1nc(N2CCN(C(=O)CCCCCCCCCCNC(=O)[C@H](CCCCN)n3cc(C)nn3)CC2)nc(N2CCN(C(=O)CCCCCCCCCCNC(=O)[C@H](CO)n3cc(CCCSC)nn3)CC2)n1,-18.3% (inactive)
21,CC(C)N(C(=O)CSc1nnc(NC2CC2)s1)c1ccccc1,-9.12% (inactive)
22,Cc1cc(C)cc(NC(=O)C(c2ccccc2)N2CCN(CC(=O)N3CCCC3)CC2)c1 (stereo unspecified),3.24% (inactive)
23,COc1cc(OC)c(C(=O)OCC(=O)N2CC(=O)Nc3ccccc32)cc1OC,-2.09% (inactive)

row,SMILES,inhibition
1,Cc1ccc(S(=O)(=O)Cc2cc(-c3ccc(Cl)cc3)no2)cc1,-17% (inactive)
2,Cc1ccc(S(=O)(=O)CCC(=O)OCC(=O)NCCc2ccc(S(N)(=O)=O)cc2)cc1,-1.28% (inactive)
3,N#Cc1cccc(NC(=O)C2CCCN(C(=O)c3ccc(Cl)cc3)C2)c1 (stereo unspecified),19.5% (inactive)
4,CSCCC(NC(=O)c1ccccc1)C(=O)N1CCN(Cc2ccc(Cl)cc2)CC1 (stereo unspecified),-14.3% (inactive)
5,CCOC(=O)C1CCCN(C(=O)COc2ccc(N(C)S(=O)(=O)c3ccc(C)cc3)cc2)C1 (stereo unspecified),15.8% (inactive)
6,CCC(C)NC(=O)c1ccc(NC(=O)CC2SC(N3CCCCC3)=NC2=O)cc1 (stereo unspecified),-4.54% (inactive)
7,CC(CN1CCOCC1)OC(=O)c1ccc(C(C)(C)C)cc1 (stereo unspecified),70.8% (active)
8,CC(C)c1ccc(C(=O)NCCCc2ccccc2)cc1,-23.5% (inactive)
9,O=S(=O)(Nc1cccc(-n2cnnn2)c1)c1cnc(Cl)c(Cl)c1,34.6% (active)
10,CCc1nnc(NC(=O)CSc2nnc(Cc3ccccc3)n2-c2ccc(OC)cc2)s1,0.9% (inactive)
11,OCCNCCOc1ccc(Cl)c(Cl)c1,33.4% (active)
12,CCOc1ccc(S(=O)(=O)NCCC(=O)NCC2CCCO2)cc1 (stereo unspecified),6.91% (inactive)
13,Cc1ccc(NC(=O)CN(C)C(=O)c2cccc(S(=O)(=O)N3CCCC3)c2)cc1,-2.36% (inactive)
14,CC1CC(C)CN(C/C=C/c2ccccc2[N+](=O)[O-])C1 (stereo unspecified),7.28% (inactive)
15,CCOc1ccc(CC(=O)NCCS(=O)(=O)N2CCN(c3ccccc3)CC2)cc1,-11.3% (inactive)
16,O=C(N[C@@H](Cc1ccccc1)C(=O)OCc1ccccc1)c1nc[nH]c1C(=O)N[C@@H](Cc1ccccc1)C(=O)OCc1ccccc1,13.9% (inactive)
17,C=C(C)CNc1cc(S(=O)(=O)N2CCOCC2)ccc1Oc1ccccc1,-1.1% (inactive)
18,O=C(Cc1ccc(-n2c(=O)[nH]c3ccccc3c2=O)cc1)N1CCN(c2cccc(Cl)c2)CC1,11.5% (inactive)
19,CCN1C(=O)/C(=C\N2CCN(c3cccc(Cl)c3)CC2)SC1=S,-0.63% (inactive)
20,COC(=O)[C@H]1[C@H]2C[C@H]3c4[nH]c5ccccc5c4CCN3C[C@@H]2CC[C@@H]1O,-5.26% (inactive) and 43.4% (active)
21,CC(=C/c1ccccc1)/C=N/NC(=O)c1cc(C)oc1C,36.9% (active)
22,O=C(OCC(=O)N1CCN(C(=O)c2ccco2)CC1)c1ccc(Cl)c(Cl)c1,20.1% (inactive)
23,COc1ccc(/C=C(\NC(=O)c2ccc(OC)c(OC)c2)C(=O)NCCc2c[nH]c3ccccc23)cc1,-6.61% (inactive)

row,SMILES,inhibition
1,O=C(CNS(=O)(=O)c1ccc2ccccc2c1)Nc1ccc(F)c(F)c1F,6.19% (inactive)
2,Cc1ccc(OCC(O)CN2CCN(CC(O)COc3ccc(C)cc3Cl)CC2)c(Cl)c1 (stereo unspecified),78.4% (active)
3,O=C(O)c1ccccc1N=N/C(=N/Nc1cc(S(=O)(=O)O)ccc1O)c1ccccc1,28.3% (inactive)
4,Cc1ccc(N2CC(C(=O)NCCS(=O)(=O)N3CCN(c4ccccc4)CC3)CC2=O)cc1 (stereo unspecified),8.52% (inactive)
5,CCC[C@H]1CCCC/C=C\CCCC(=O)OCCN1C(=O)OC(C)(C)C,-5.66% (inactive)
6,O=S(=O)(NCCCCCCNS(=O)(=O)c1c(F)cccc1F)c1ccc2c(c1)OCCO2,-4.68% (inactive)
7,COC(=O)c1cc(S(=O)(=O)NCC2CCN(Cc3ccc(Cl)cc3)CC2)cn1C,-3.52% (inactive)
8,COc1cccc(NC(=O)CN(C)CC(=O)c2c(N)n(Cc3ccccc3)c(=O)n(C)c2=O)c1,-15.4% (inactive)
9,COc1ccc(C(=O)OCC(=O)NCCCc2ccccc2)cc1OC,7.85% (inactive)
10,CCN1CCN(C(=O)c2ccccc2N(C)S(=O)(=O)c2ccc(C)cc2)CC1,40.9% (active)
11,CCC(=O)c1ccc(OCC(=O)N(CC)CC2COc3ccccc3O2)cc1 (stereo unspecified),-1.9% (inactive)
12,O=S(=O)(Nc1ccc2nc(N3CCOCC3)sc2c1)c1ccccc1,-2.59% (inactive)
13,CC1CC(C)CN(CCOc2cccc3ccccc23)C1 (stereo unspecified),55.1% (active)
14,O=C(NC1CCN(Cc2ccccc2)CC1)c1cc(Br)c(Br)[nH]1,78.3% (active)
15,O=C(COc1ccc(Br)cc1F)NC1CCN(Cc2ccccc2)CC1,52.9% (active)
16,CC(=O)c1c(C)[nH]c(C(=O)COc2ccc3c(C)cc(=O)oc3c2)c1C,1.65% (inactive)
17,Cc1cccc(C)c1OCC(O)CN1CCCCC1 (stereo unspecified),13.3% (inactive)
18,COc1ccc([C@H]2CC(=O)C=C(/C=C/c3ccccc3)C2)cc1,11.1% (inactive)
19,O=C(CO/N=C/c1ccc(OC(F)F)cc1)NCc1ccc(F)cc1,4.16% (inactive)
20,Cc1c(C(=O)NC2CCCCC2)oc2ccccc12,15.1% (inactive)
21,CCOC(=O)c1ccc(NC(=O)C2CC(=O)Nc3nc4ccccc4n32)cc1 (stereo unspecified),-12.3% (inactive)
22,Nc1nnc(SCC(=O)NCC(=O)Nc2ccc(F)c(F)c2F)s1,17.4% (inactive)
